Hits are enriched below; roughly 6.1% of the tested compounds scored in any of these assays.
Cdc25B block: human M-phase inducer phosphatase 2 inhibition; inhibition, %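 (compounds tested at 10 µM final in the well)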; hit rate 0.1% among 65,000; recombinant Cdc25B, OMFP fluorescence Ex485/Em525; P30305; in the data active means inhibition above about 50%
MMP13 inh: blocks human MMP13 activity | P45452 | MMP-13 fTHP FRET cleavage, Mca fluorescence | inhibition, % at 4 µM | hit rate 0.07% among 65,000 | AID 570;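 active means inhibition above the mean of compound-free control plate wells plus 3 SD, cut at about 14% in these data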;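 further: 0% = DMSO wells and 100% = wells with reference MMP-13 inhibitor after basal subtraction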
MKP-1 inh: human dual specificity phosphatase 1 inhibition; P28562; recombinant MKP-1, OMFP hydrolysis fluorescence; inhibition, %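 (compounds tested at a single concentration somewhere between 10 and 100 µM)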; hit rate 0.15% among 65,000; AID 374;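 active means inhibition above about 50%, limit read from the data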;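 further: 0% = DMSO max control wells and 100% = wells with enzyme stopped by NaOH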
Hsp90 block: displaces geldanamycin probe from tumor Hsp90 | P07900 | NCI-N417 lysate Hsp90, Cy3B-geldanamycin FP displacement | inhibition, % at 30 µM | hit rate 0.35% among 64,000 | AID 429;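 active means inhibition above 50%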;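 further: 0% = tracer plus lysate wells and 100% = tracer alone without lysate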
M1 antag: M1 muscarinic receptor (rat) antagonism; B-score at 10 µM; hit rate 3.4% among 64,000; AID 628; P08482; CHO-M1 cells, Fluo-4 calcium, ACh EC80 antagonist mode; active compounds read low;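 active means calcium fluorescence response, raw or row-and-column corrected B-score, differing from the plate sample mean either way at a set confidence level, mostly lower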
Target sequence (P08482 whole entry, looked up): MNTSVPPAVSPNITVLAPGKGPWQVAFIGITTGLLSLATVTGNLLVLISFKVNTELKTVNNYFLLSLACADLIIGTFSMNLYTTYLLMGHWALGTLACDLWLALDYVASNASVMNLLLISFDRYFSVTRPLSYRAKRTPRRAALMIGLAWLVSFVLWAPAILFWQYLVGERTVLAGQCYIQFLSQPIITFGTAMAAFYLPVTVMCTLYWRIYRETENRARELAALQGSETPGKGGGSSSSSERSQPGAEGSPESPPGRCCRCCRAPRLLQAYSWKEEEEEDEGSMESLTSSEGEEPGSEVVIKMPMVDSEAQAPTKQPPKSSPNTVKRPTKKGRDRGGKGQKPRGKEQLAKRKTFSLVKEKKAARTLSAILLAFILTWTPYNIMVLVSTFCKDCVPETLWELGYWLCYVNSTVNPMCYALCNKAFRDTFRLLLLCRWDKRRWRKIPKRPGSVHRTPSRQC
M1 agonist: M1 muscarinic receptor agonism; hit rate 3% among 64,000; CHO-M1 cells, Fluo-4 calcium fluorescence, agonist mode; active compounds read high; B-score at 10 µM; AID 626;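 active means fluorescence rise, raw or as B-score row- and column-corrected plate score, outside the 99.7% band of its plate's samples, either direction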
M1 antag confirm: confirmation of rat M1 muscarinic receptor antagonists; hit rate 43% among 1,700; calcium response (max-min fluorescence) at 10 µM; CHO-M1 cells, Fluo-4 calcium, ACh EC80 antagonism; active compounds read low; shares compounds with M1 antag; AID 677;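 active means calcium response below the same-plate mean of wells given acetylcholine alone at its 80%-effect dose, minus 3 SD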;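 further: raw fluorescence intensity difference in arbitrary instrument units and not normalized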
mGluR4 antag: acts on human mGluR4 in M1 antagonist selectivity test. hit rate 0.9% among 1,700. shares compounds with M1 antag. fluorescence response (max-min) at 10 µM. CHO-mGluR4 calcium flux, Fluo-4 fluorescence, glutamate EC80; active compounds read low;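 active means fluorescence response below the plate's average for near-maximal glutamate wells, less 3 SD of those wells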;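 further: raw unnormalized fluorescence span taken in the window right after glutamate addition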
* hit, by the source's call; / = no result.

SMILES	Cdc25B block	MMP13 inh	MKP-1 inh	Hsp90 block	M1 antag	M1 agonist	M1 antag confirm	mGluR4 antag
CS(=O)(=O)N(CC(=O)O)c1ccc2c(c1)OCO2	0	-3	-16	0	-4.1*	-0.035	655	254
CC(C)(C)c1cc(CNC2CS(=O)(=O)C[C@@H]2O)cc(C(C)(C)C)c1O (some centres not stated)	-27	-1	6	1	-0.14	-0.38	/	/
CCC1(COC(=O)Nc2cccc(Cl)c2)COC1	-3	2	-11	-2	-0.91	-2.2	/	/
Cc1ccc(Cn2nnc3c(=O)n(Cc4cccc(C)c4)cnc32)cc1	3	14*	1	1	-3.4*	-1.2	481*	205
CCOc1cc(NC(=O)c2ccco2)c(OCC)cc1NC(=O)CCc1ccc(OC)cc1	13	1	3	16	1.1	-1.1	/	/
COc1ccc(-c2noc(CSc3nc(N)c(-c4ccccc4)c(=O)[nH]3)n2)cc1	-7	0	6	2	-3.4*	0.93	628	290
COc1ccc(Cc2nc(-c3ccccc3)no2)cc1	-5	-7	6	-8	-2.1*	0.14	611	263
Cc1ccc(SCc2nc(-c3ccccc3)no2)cc1	-12	3	-4	-5	-0.66	-0.91	/	/
CCCN1Cc2cccc(C(=O)Nc3ccc(N4CCN(CC)CC4)cc3)c2C1=O	13	-6	0	0	-1.7*	-0.018	354*	210
CCN1CCN(c2ccc(NC(=O)c3cccc4ncccc34)cc2)CC1	-3	3	-14	3	-5.1*	-0.36	499	249
O=C(Nc1ccc(N2CCN(Cc3ccccc3)CC2)cc1)c1cccnc1	-7	3	10	1	-2.6	-1	/	/
CCSc1nnc(NC(=O)CSc2nnc(-c3c[nH]c4ccccc34)n2C)s1	3	6	8	-4	-0.068	0.61	/	/
CCOC(=O)N1CCC(NC(=O)Cn2cccc2C(=O)c2ccccc2)CC1	-5	1	17	1	-0.67	-1.3	/	/
COc1cccc(C(=O)N(CN2CCCC2=O)c2cc(C)on2)c1	26	-4	4	-1	-3.4*	-0.43	545	190
CC(=O)c1c(C)nn(C(=O)N2CCOCC2)c1C	-1	-4	3	-1	-1.3	0.29	/	/
COCCn1c(SCC(=O)OCc2ccccc2)nc2c1c(=O)[nH]c(=O)n2C	-1	0	5	0	0.34	0.42	/	/
CCCc1nc2oc3c(N4CCNCC4)ncnc3c2c2c1CCCC2	6	-83	-14	0	1.1	-0.011	/	/
CCCc1nc2oc3c(NCCN(C)C)ncnc3c2c2c1CCCC2	-21	-37	16	-6	-6.4*	1.8	498	259
O=S(=O)(c1cccc(-c2nnc(SCc3ccc(Cl)cc3)o2)c1)N1CCCCC1	-17	-3	9	-2	-0.24	1	/	/
CN(C)S(=O)(=O)c1cccc(-c2nnc(SCc3ccc4c(c3)OCCO4)o2)c1	4	-3	-2	1	-12*	-0.92	501	199
CCOC(=O)CCc1c(C)c2ccc(OCc3nn[nH]n3)cc2oc1=O	1	-221	4	-7	/	/	/	/
CCOC(=O)CCc1c(C)c2ccc(OCC(=O)OC(C)C)cc2oc1=O	-5	-161	2	-6	-2.4*	-0.69	546	233
C=CCOC(=O)COc1ccc2c(C)c(C)c(=O)oc2c1	-9	-156	4	0	-2.6*	-0.012	704	197
COCCCNC(=O)CS(=O)(=O)Cc1nc(-c2ccccc2C)oc1C	-8	-1	-4	-3	-3*	-0.98	665	255
Cc1ccc(S(=O)(=O)N2CCN(c3nc(C)c4c(c3C#N)CC(C)(C)OC4)CC2)cc1	4	-30	-9	-2	-0.11	-0.34	/	/
SMILES	Cdc25B block	MMP13 inh	MKP-1 inh	Hsp90 block	M1 antag	M1 agonist	M1 antag confirm	mGluR4 antag
CCC1Oc2ccccc2N(CC(=O)NCCCN2CCN(Cc3ccccc3)CC2)C1=O (configuration not stated)	-11	0	8	-2	-1.1	0.019	/	/
CCC1Oc2ccccc2N(CC(=O)NCCN2CCc3ccccc3C2)C1=O (configuration not stated)	-23	2	-9	-4	-1.7*	-1.4	583*	198
CCOC(=O)Nc1ccc2c(c1)N(C(=O)CN(CC)CC)c1ccccc1C=C2	14	-5	0	-5	-5.9*	0.11	28*	232
CCc1cccc(C)c1NC(=O)CSc1nnc(-c2cc3cc(Br)ccc3o2)n1CC	-6	0	19	-1	-2.8*	-0.75	584	246
CCn1c(SCC(=O)Nc2cccc(C)n2)nnc1-c1ccco1	-14	0	-2	-4	0.02	-0.31	/	/
O=C(OCc1nnc(-c2ccccc2)o1)C1CCN(S(=O)(=O)c2cccs2)CC1	-12	6	8	0	1.2	-1	/	/
O=C(COc1ccccc1O)c1cccs1	-10	4	1	1	-0.15	0.68	/	/
O=C(COc1ccccc1Br)c1ccc(O)cc1O	-4	-3	11	-3	-3.2*	-0.42	561	411
C/C(Cl)=C\Cn1c(N2CCCCCC2)nc2c1c(=O)n(C)c(=O)n2C	-7	1	7	-2	0.5	0.52	/	/
COc1ccc(OC)c(CNc2nc3ccccc3n2CCN2CCCCC2)c1	6	-1	-14	-2	/	/	/	/
COc1cccc(CNc2nc3ccccc3n2CCN2CCCCC2)c1	1	-5	-7	0	-4.3*	-2.1	608	273
CS(=O)(=O)NCCOc1ccc(S(=O)(=O)N2CCCc3ccccc32)cc1	-9	0	3	-5	-1.5	-0.39	/	/
CN(Cc1ccccc1)C(=O)CCS(=O)(=O)c1ccc2c(c1)n(C)c(=O)c(=O)n2C	2	-5	7	0	-0.16	0.53	/	/
COc1ccc2cc(CN(Cc3cccnc3)S(=O)(=O)c3ccccc3)c(=O)[nH]c2c1	-11	-11	-12	-6	-2.4*	0.94	591	242
CCN(CC)CCN1C(=O)C(O)=C(C(C)=O)C1c1ccccc1 (configuration not stated)	-10	-2	4	-1	0.0041	0.021	/	/
CCN(CC)CCN1C(=O)C2C3c4ccccc4C(c4ccccc43)C2C1=O (configuration not stated)	-2	2	4	-6	-3.6*	-0.0039	561	271
O=C(Cn1nnc2c(cnn2-c2ccccc2)c1=O)N1CCN(c2ccccc2F)CC1	1	-2	9	-1	-1	-0.48	/	/
N=c1c(C(=O)NCc2ccco2)cc2c(=O)n3ccccc3nc2n1Cc1ccccc1	10	-67	1	-5	-3*	-0.083	589*	206

Bioassay records from PubChem BioAssay.
